Targets with a hit are over-represented here; the source holds about 7,900 in all. About 0.6% of all pairs of compound and target were hits.
Compound: C1CN(CCC1(CC2=CC=C(C=C2)Cl)N)C3=NC=NC4=C3C=CN4
Assay: log2 fold change, soluble protein after heating vs DMSO (PISA); higher = thermal stabilisation; K562 cells, 10 uM, 30 min; active = over 0.2 and 3.5 SD of the protein, either way, in both replicates (recomputed)
Outline: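 Soluble protein was quantified by TMTpro 16plex LC-MS/MS after channel sums were equalised. It was obtained as the supernatant after 21,000xg for 90 min from pooled aliquots of K562 cells (2×10^6 cells/mL, 10 μM compound, 30 min) heated for 3 min across 48°C-58°C and extracted in PBS with 0.5% NP-40 at 4°C. Thermal stability values are relative to control samples and come from duplicates. They are given as log2 fold changes.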

Chain of UniProt Q8WUH2 (Q8WUH2 whole entry, looked up): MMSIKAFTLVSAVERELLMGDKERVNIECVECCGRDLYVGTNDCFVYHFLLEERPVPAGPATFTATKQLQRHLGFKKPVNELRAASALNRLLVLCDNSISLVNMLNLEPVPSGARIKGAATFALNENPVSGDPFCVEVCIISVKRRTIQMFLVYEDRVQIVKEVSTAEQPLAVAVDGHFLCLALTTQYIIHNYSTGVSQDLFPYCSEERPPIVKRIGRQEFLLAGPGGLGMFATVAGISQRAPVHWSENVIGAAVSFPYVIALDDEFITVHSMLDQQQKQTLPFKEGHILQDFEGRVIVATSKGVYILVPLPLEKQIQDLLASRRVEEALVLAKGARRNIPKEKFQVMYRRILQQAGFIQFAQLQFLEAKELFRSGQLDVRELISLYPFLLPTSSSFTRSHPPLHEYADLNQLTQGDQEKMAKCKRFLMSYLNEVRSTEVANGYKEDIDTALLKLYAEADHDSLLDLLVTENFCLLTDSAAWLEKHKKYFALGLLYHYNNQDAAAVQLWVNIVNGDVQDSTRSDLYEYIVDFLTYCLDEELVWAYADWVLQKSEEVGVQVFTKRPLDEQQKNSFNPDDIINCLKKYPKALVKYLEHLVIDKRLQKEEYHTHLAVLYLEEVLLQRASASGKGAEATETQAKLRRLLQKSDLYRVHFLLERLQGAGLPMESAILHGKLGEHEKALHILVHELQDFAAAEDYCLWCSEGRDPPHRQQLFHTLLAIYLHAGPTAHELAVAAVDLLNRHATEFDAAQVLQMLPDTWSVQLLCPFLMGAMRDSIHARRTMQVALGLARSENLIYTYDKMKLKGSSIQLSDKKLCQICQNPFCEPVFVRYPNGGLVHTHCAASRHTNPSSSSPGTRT
Chain of UniProt Q9UH99 (Q9UH99 whole entry, looked up): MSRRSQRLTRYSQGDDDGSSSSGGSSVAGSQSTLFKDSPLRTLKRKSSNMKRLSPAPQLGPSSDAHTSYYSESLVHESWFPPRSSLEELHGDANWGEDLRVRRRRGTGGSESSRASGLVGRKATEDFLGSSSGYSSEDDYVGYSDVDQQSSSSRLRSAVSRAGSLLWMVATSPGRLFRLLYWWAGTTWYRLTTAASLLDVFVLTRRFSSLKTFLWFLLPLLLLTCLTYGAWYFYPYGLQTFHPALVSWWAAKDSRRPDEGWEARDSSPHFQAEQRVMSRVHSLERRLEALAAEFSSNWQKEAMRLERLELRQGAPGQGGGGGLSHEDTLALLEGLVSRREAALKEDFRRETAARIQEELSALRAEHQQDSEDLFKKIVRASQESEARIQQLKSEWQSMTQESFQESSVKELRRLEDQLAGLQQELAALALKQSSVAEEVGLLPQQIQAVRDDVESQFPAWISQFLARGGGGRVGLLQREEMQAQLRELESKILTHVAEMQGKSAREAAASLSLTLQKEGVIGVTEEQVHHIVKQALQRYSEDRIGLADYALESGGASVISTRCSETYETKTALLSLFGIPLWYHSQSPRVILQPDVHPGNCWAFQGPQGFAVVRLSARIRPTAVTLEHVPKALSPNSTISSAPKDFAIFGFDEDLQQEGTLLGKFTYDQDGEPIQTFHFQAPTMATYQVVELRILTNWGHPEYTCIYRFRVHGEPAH
Chain of UniProt Q15833 (Q15833 whole entry, looked up): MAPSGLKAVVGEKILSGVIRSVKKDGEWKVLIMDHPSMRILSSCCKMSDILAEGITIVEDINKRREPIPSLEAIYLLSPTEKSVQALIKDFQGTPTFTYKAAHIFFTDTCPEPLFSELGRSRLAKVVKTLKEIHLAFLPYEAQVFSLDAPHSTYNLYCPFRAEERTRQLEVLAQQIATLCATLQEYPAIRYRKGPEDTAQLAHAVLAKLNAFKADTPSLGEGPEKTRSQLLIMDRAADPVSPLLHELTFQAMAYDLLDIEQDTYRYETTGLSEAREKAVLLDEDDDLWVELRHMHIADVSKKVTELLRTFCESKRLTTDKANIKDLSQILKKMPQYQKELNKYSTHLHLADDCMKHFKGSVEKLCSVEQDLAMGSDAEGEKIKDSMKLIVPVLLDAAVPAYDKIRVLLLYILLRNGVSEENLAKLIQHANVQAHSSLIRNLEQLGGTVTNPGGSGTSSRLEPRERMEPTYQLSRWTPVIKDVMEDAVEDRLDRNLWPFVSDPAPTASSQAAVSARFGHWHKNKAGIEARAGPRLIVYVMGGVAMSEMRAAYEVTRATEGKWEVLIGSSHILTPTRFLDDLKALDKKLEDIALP
Chain of UniProt O00193 (O00193 whole entry, looked up): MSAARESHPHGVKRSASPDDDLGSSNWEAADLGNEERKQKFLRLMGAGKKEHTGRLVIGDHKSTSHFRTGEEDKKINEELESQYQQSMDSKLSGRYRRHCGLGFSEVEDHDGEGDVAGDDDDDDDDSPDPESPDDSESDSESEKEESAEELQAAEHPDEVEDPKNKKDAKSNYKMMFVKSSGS
Chain of UniProt Q9UKI8 (Q9UKI8 whole entry, looked up): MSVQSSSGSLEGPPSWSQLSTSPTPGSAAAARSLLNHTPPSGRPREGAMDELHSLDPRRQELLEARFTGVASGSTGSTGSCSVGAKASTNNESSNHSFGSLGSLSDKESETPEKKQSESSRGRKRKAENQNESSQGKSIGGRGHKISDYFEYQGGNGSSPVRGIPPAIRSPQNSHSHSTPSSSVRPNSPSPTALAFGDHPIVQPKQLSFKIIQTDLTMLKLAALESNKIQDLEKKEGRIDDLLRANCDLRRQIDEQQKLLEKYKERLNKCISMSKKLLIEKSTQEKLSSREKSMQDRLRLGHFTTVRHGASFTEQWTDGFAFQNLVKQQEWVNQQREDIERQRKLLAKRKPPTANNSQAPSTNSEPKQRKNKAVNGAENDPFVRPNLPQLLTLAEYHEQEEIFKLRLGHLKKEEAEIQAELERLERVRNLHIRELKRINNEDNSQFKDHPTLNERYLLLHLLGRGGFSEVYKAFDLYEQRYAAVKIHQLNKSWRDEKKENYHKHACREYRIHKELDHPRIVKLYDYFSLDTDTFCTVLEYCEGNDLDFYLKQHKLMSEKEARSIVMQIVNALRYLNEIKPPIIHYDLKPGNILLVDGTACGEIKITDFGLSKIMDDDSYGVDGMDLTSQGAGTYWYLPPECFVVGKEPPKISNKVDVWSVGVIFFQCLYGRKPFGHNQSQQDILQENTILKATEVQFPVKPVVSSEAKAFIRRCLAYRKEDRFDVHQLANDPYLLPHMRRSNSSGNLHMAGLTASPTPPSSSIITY
Chain of UniProt Q8TCT7 (Q8TCT7 whole entry, looked up): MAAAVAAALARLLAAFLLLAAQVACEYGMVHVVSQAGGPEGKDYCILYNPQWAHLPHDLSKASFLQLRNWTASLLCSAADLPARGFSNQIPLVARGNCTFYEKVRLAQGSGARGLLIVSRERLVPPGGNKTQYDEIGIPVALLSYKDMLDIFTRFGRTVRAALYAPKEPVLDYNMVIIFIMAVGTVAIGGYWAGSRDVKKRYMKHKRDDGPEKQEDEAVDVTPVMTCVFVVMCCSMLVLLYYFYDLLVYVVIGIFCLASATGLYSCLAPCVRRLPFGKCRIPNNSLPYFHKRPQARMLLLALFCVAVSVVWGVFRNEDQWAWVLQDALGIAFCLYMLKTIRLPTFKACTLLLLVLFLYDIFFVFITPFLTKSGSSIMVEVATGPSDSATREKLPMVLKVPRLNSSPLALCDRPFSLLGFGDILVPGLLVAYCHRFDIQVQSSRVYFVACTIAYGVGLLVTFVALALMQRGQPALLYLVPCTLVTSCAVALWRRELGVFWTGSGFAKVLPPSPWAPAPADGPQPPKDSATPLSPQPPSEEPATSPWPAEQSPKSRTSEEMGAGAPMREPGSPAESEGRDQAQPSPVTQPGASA
Chain of UniProt P08579 (P08579 whole entry, looked up): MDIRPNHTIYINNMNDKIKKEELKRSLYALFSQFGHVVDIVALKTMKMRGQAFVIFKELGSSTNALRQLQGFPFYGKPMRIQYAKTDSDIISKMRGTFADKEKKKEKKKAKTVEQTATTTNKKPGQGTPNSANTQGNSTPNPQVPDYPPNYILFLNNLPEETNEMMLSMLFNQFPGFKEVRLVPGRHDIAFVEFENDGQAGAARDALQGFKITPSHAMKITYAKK
Chain of UniProt O60493 (O60493 whole entry, looked up): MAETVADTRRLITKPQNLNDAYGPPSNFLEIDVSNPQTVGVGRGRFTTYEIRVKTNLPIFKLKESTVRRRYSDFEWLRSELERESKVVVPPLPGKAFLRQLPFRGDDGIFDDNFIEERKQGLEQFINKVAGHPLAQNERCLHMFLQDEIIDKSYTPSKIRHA
Chain of UniProt Q8WXA9 (Q8WXA9 whole entry, looked up): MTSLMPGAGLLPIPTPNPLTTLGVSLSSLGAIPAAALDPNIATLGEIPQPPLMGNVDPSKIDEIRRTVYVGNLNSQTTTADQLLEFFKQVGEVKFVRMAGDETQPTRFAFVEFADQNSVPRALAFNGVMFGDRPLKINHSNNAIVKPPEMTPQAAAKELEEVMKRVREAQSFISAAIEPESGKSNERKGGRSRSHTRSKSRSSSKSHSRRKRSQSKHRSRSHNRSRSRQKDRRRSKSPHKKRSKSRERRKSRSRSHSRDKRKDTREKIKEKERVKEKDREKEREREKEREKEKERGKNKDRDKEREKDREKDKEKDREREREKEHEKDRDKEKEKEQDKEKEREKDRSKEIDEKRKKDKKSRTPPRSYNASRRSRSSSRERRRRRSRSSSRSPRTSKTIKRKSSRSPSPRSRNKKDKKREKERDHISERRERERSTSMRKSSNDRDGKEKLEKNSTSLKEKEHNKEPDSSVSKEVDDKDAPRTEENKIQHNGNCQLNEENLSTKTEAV
Chain of UniProt O75663 (O75663 whole entry, looked up): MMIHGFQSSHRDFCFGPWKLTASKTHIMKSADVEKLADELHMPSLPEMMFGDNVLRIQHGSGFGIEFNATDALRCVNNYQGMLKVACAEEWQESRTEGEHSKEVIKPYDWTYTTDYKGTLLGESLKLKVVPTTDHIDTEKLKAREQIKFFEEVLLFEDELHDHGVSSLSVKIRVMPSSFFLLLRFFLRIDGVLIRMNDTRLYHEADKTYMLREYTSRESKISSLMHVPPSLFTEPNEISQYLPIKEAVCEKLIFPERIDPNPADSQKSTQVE
Chain of UniProt Q9Y5L4 (Q9Y5L4 whole entry, looked up): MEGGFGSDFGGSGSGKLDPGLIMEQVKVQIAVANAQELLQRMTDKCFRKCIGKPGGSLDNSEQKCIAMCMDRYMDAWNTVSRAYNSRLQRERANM

log2 fold change, inactive:
TBC1D23 (UniProt Q9NUY8) -0.025
TFB2M (UniProt Q9H5Q4) 0.007
TGFBRAP1 (UniProt Q8WUH2) -0.053
SNX9 (UniProt Q9Y5X1) 0.028
THRAP3 (UniProt Q9Y2W1) -0.09
SRRM2 (UniProt Q9UQ35) -0.128
SSX2 (UniProt Q16385) -0.004
SMAP (UniProt O00193) 0.047
SMARCA5 (UniProt O60264) -0.227
SPAG9 (UniProt O60271) -0.009
SURF1 (UniProt Q15526) 0
TANGO6 (UniProt Q9C0B7) 0
SYNE1 (UniProt Q8NF91) 0.172
STAM2 (UniProt O75886) -0.025
SRSF2 (UniProt Q01130) -0.027
SMAD9 (UniProt O15198) -0.076
SPPL2B (UniProt Q8TCT7) 0.038
SUOX (UniProt P51687) 0.087
SPART (UniProt Q8N0X7) -0.055
TLK1 (UniProt Q9UKI8) -0.014
STXBP5 (UniProt Q5T5C0) 0.011
TCOF1 isoform 4 (UniProt Q13428) -0.107
TERF2IP (UniProt Q9NYB0) -0.006
TARS2 (UniProt Q9BW92) -0.058
TM9SF2 (UniProt Q99805) 0.063
TIPRL (UniProt O75663) -0.041
SREK1 isoform 2 (UniProt Q8WXA9) -0.24
SNX3 (UniProt O60493) -0.068
STXBP2 isoform 3 (UniProt Q15833) -0.166
SMPD4 isoform 4 (UniProt Q9NXE4) -0.011
TIMM13 (UniProt Q9Y5L4) -0.006
SPTBN1 (UniProt Q01082) -0.071
SUN2 (UniProt Q9UH99) -0.017
TAOK1 (UniProt Q7L7X3) -0.01
SMARCE1 (UniProt Q969G3) -0.127
SRI (UniProt P30626) -0.041
SNRPB2 (UniProt P08579) -0.026

— the supplement of paper PMC10849652
